Measurements: PMC5540273 (PLoS ONE, 2017)

How the values were obtained:
Conditions in all cases: concentration: 1 μM, replicates: in singlicate; n = 1
[1] = tested on: T1, RSK4(Kin.Dom.1-N-terminal)
T1 construct: gene RPS6KA6

[2] = tested on: T2, RSK4(Kin.Dom.2-C-terminal)
T2 construct: gene RPS6KA6

S6K1 = tested on: S6K1
SBK1 = tested on: SBK1
SGK2 = tested on: SGK2
SGK3 = tested on: SGK3
SGK = tested on: SGK
SIK2 = tested on: SIK2
SIK = tested on: SIK
SLK = tested on: SLK
SNARK = tested on: T3, SNARK
T3 construct: gene NUAK2

SNRK = tested on: SNRK
SRC = tested on: SRC
SRMS = tested on: SRMS
SRPK1 = tested on: SRPK1
SRPK2 = tested on: SRPK2
SRPK3 = tested on: SRPK3
STK16 = tested on: STK16
STK33 = tested on: STK33
STK35 = tested on: STK35
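Further: KINOMEscan kinase panel screen.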

Structure (SMILES)	%Inh [1] [%]	%Inh [2] [%]	%Inh (S6K1) [%]	%Inh (SBK1) [%]	%Inh (SGK2) [%]	%Inh (SGK3) [%]	%Inh (SGK) [%]	%Inh (SIK2) [%]	%Inh (SIK) [%]	%Inh (SLK) [%]	%Inh (SNARK) [%]	%Inh (SNRK) [%]	%Inh (SRC) [%]	%Inh (SRMS) [%]	%Inh (SRPK1) [%]	%Inh (SRPK2) [%]	%Inh (SRPK3) [%]	%Inh (STK16) [%]	%Inh (STK33) [%]	%Inh (STK35) [%]
CN(c1ccc(F)c(NC(=O)c2cccc(OC(C)(C)C#N)c2Cl)c1)c1ccc2nc(NC(=O)C3CC3)sc2n1	4	0	1	18	0	2	0	39	97	14	0	12	99	0	52	0	0	0	0	0
Nc1ncnc2scc(-c3ccc(NC(=O)Cc4cc(F)ccc4F)cc3)c12.O=C(O)C(F)(F)F [SB-731254-M]	17	18	46	27	27	23	18	11	5	28	23	11	13	30	10	25	3	1	6	0
CC(C)c1nc(-c2cccc(NS(=O)(=O)c3c(F)cccc3F)c2)c(-c2ccnc(Nc3ccc(N4CCOCC4)nc3)n2)s1.Cl [GSK1723980]	0	19	29	20	0	15	34	90.8	99.4	73	0	0	100	99.7	48	0	0	30	62	30
CSc1ccc(NC2=C(c3ccc(Cl)cc3)C(=O)NC2=O)cc1 [SB-317658]	5	0	0	29	0	0	0	9	25	8	12	0	17	3	0	7	9	24	0	0
Nc1ncc(-c2cn[nH]c2)c2scc(-c3ccc4c(c3)CCN4C(=O)Cc3ccccc3)c12 [GSK2593067]	0	0	8	0	0	0	0	0	59	73	10	0	69	59	44	0	0	0	2	0
COc1cccc(NC(=O)NCCNc2ccnc(Nc3ccc(F)cc3)n2)c1 [GSK1379879]	0	0	0	40	12	2	3	4	0	7	0	0	0	0	0	0	3	0	0	1
Cc1ccc(-c2ccc3occ(-c4ccc(S(C)=O)cc4)c3c2)nn1 (stereo not drawn)	0	0	5	0	0	0	0	7	0	12	0	0	6	0	0	6	0	12	0	0
Cc1cccc(Nc2nc(N[C@H]3CCCC[C@H]3N)ncc2C(N)=O)c1.Cl [GSK986310]	12	30	16	71	4	0	0	26	53	72	39	11	65	0	44	0	0	24	55	28
Cc1ccc(NC(=O)c2cccc(N3CCCCC3)c2)cc1-c1ccc(C(=O)NCC2CC2)cc1 [GSK1917008]	0	37	8	10	11	7	0	93.3	8	10	0	0	0	0	32	0	23	7	0	89
Cc1ccc(Nc2ccnc(Nc3ccc(C)c(F)c3)n2)cc1O.Cl [GW582868]	0	0	0	6	0	0	1	100	0	41	0	0	86	0	34	7	17	11	0	99.5
CCOc1nccc(-c2c(-c3ccc(F)cc3)ncn2C2CCNCC2)n1 [SB-249175]	41	83	16	46	34	12	29	4	2	71	82	21	0	34	8	19	1	0	4	0
Cc1ccc(C)c(NC(=O)Nc2ccc(C)c(-c3ccc(C(=O)Nc4ccncc4)cc3)c2)c1 [GSK1398473]	0	18	3	14	0	8	0	0	3	17	0	5	8	0	26	0	0	8	3	6
N#Cc1cnc2cc(-c3cnc(CNCCN4CCOCC4)s3)ccc2c1Nc1ccc(Oc2ccccc2)cc1 [GW664114]	11	14	61	1	0	4	1	16	45	67	0	0	94.1	95.9	30	0	0	12	2	97.7
O=C(O)C(F)(F)F.O=c1[nH]ccc2nc(N[C@@H]3CCNC3)nc(Nc3ccc4c(c3)S(=O)(=O)CC4)c12 [GSK2181306]	97.8	59	92.7	90.1	91.7	98.6	97.2	73	18	99.7	99	25	48	0	92.1	0	88	96.9	100	90.6
Cc1ccc(O)cc1Nc1ccnc2ccc(C(C)(C)C)cc12 [GW856805]	31	1	13	53	13	1	25	0	42	12	19	34	99.9	19	24	8	9	43	11	0
N#CC1(c2cccc(C(=O)Nc3cccc(Oc4ccc5nc(NC(=O)C6CC6)sc5n4)c3)c2)CC1	11	10	0	0	0	0	0	0	31	39	0	0	97.6	15	0	0	0	0	16	0
Cc1cc(-c2c(-c3ccc(F)cc3)ncn2CCCN2CCOCC2)nc(N)n1 [SB-222517]	20	0	11	18	0	3	0	2	0	18	0	0	22	26	0	0	19	0	0	0
Cc1nn2c(=O)cc(N3CCO[C@H](C)C3)nc2n1Cc1cccc(Cl)c1Cl [GSK2373693]	0	0	4	89	1	0	0	0	0	4	0	0	19	0	40	0	0	59	0	1
